Inconclusive results are not listed. A call without a number means that no potency is given here. The source holds several records for some structures; these can differ, active in one and inactive in another. Values without a mark were called inactive. The source made the active and inactive calls. Unless noted, the call rests on the fitted dose curve; in most records, active means well fitted curve in the direction sought with a large enough effect; inconclusive means small, poorly fitted or top-dose-only effect, or another doubt; inactive means no such curve, though single readings can be large; an effect the other way counts as inactive or inconclusive.
Tests used:
[1] = molecular target: ATP-dependent 6-phosphofructokinase (Trypanosoma brucei brucei) (UniProt O15648); experiment: qHTS Assay to Find Inhibitors of T. brucei phosphofructokinase: hit validation (AID 492961); further: potency means the concentration at half of the fitted maximal effect
Method in brief: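 Inhibition of parasite PFK is measured as reduced ADP formation, quantified via luciferase after ATP depletion. Assay used 0.1 mM ATP, 0.5 mM F6P, 1.25 nM enzyme, 45 min incubation.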

[2] = molecular target: Luciferin 4-monooxygenase (Photinus pyralis) (UniProt P08659); experiment: Biochemical firefly luciferase enzyme assay for NPC (AID 624030);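 further: purified P. pyralis luciferase at 10 nM with luciferin and ATP substrate; nearly all actives have a fitted effect of over 70% in size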
Method in brief: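 Purified P. pyralis luciferase at 10 nM in 50 mM Tris Acetate (final), luminescence read within 5 minutes of enzyme addition to compounds. Activity normalised to PTC124 versus DMSO; concentration-response curves classed by r2, magnitude and activity.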

[3] = qHTS profiling for inhibitors of Plasmodium falciparum proliferation (AID 504749); further: potency means the concentration at half of the fitted maximal effect; on all read-outs here: nearly all actives have a fitted effect of over 60% in size; settings: P. falciparum in erythrocytes, SYBR Green DNA, 72 h; for activity, negative = inhibition: at 28.7 µM (top of the series)
Method in brief: (§1)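 P. falciparum-infected erythrocytes (0.3% parasitemia, 2.5% hematocrit) incubated with compound 72 h at 37 C, 5% CO2. Parasite DNA detected by SYBR Green after lysis, overnight at room temperature; normalised to 0.29 uM artemisinin and DMSO.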

CP192 = experiment: as above; settings: P. falciparum in erythrocytes, SYBR Green DNA, 72 h; series mostly up to 28.7 µM
Method in brief: as §1

CP201 = experiment: as above; settings: P. falciparum in erythrocytes, SYBR Green DNA, 72 h; series mostly up to 28.7 µM
Method in brief: as §1

CP211 = experiment: as above; settings: P. falciparum in erythrocytes, SYBR Green DNA, 72 h; series mostly up to 28.7 µM
Method in brief: as §1

CP238 = experiment: as above; settings: P. falciparum in erythrocytes, SYBR Green DNA, 72 h; series mostly up to 28.7 µM
Method in brief: as §1

CP262 = experiment: as above; settings: P. falciparum in erythrocytes, SYBR Green DNA, 72 h; series mostly up to 28.7 µM
Method in brief: as §1

CP269 = experiment: as above; settings: P. falciparum in erythrocytes, SYBR Green DNA, 72 h; series mostly up to 28.7 µM
Method in brief: as §1

CP286 = experiment: as above; settings: P. falciparum in erythrocytes, SYBR Green DNA, 72 h; series mostly up to 28.7 µM
Method in brief: as §1

CP315 = experiment: as above; settings: P. falciparum in erythrocytes, SYBR Green DNA, 72 h; series mostly up to 28.7 µM
Method in brief: as §1

CP325 = experiment: as above; settings: P. falciparum in erythrocytes, SYBR Green DNA, 72 h; series mostly up to 28.7 µM
Method in brief: as §1

CP329 = experiment: as above; settings: P. falciparum in erythrocytes, SYBR Green DNA, 72 h; series mostly up to 28.7 µM
Method in brief: as §1

DFO2036 = experiment: as above; settings: P. falciparum in erythrocytes, SYBR Green DNA, 72 h; series mostly up to 28.7 µM
Method in brief: as §1

Dd2 = experiment: as above; settings: P. falciparum in erythrocytes, SYBR Green DNA, 72 h; series mostly up to 28.7 µM
Method in brief: as §1

FAB9 = experiment: as above; settings: P. falciparum in erythrocytes, SYBR Green DNA, 72 h; series mostly up to 28.7 µM
Method in brief: as §1

JCK = experiment: as above; settings: P. falciparum in erythrocytes, SYBR Green DNA, 72 h; series mostly up to 28.7 µM
Method in brief: as §1

N140 = experiment: as above; settings: P. falciparum in erythrocytes, SYBR Green DNA, 72 h; series mostly up to 28.7 µM
Method in brief: as §1

PC49 = experiment: as above; settings: P. falciparum in erythrocytes, SYBR Green DNA, 72 h; series mostly up to 28.7 µM
Method in brief: as §1

[4] = S16 Schwann cell PMP22 intronic element beta-lactamase assay (AID 624044; calls by dose curve; further: nearly all actives have a fitted effect of over 15% in size); settings: S16 rat Schwann cells, PMP22 element beta-lactamase FRET, 24 h
Method in brief: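 Rat S16 Schwann cells with beta-Lac driven by a PMP22 intronic element, compound-treated 24 h at 37 °C. LiveBLAzer FRET B/G read: 460 nm normalized to potassium clavulanate vs DMSO; 535 nm FRET as viability; concentration-effect curves classified.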

[5] = ratio activity, negative = inhibition: at 38.3 µM (top of the series)

Chain of ATP-dependent 6-phosphofructokinase (Trypanosoma brucei brucei) (O15648 whole entry, looked up): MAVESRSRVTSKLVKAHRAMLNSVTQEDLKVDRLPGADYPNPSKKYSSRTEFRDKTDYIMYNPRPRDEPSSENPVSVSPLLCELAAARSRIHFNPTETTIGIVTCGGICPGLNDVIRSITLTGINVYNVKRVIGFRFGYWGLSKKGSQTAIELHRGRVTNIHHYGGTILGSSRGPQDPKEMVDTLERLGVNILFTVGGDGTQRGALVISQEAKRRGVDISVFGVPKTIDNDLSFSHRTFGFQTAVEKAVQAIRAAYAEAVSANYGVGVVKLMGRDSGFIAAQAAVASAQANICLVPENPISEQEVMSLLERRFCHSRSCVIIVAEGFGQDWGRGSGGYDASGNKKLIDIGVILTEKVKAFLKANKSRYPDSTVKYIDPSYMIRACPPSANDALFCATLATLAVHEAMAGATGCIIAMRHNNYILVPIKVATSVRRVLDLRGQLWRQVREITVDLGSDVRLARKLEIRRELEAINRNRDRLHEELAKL
Chain of Luciferin 4-monooxygenase (Photinus pyralis) (P08659 whole entry, looked up): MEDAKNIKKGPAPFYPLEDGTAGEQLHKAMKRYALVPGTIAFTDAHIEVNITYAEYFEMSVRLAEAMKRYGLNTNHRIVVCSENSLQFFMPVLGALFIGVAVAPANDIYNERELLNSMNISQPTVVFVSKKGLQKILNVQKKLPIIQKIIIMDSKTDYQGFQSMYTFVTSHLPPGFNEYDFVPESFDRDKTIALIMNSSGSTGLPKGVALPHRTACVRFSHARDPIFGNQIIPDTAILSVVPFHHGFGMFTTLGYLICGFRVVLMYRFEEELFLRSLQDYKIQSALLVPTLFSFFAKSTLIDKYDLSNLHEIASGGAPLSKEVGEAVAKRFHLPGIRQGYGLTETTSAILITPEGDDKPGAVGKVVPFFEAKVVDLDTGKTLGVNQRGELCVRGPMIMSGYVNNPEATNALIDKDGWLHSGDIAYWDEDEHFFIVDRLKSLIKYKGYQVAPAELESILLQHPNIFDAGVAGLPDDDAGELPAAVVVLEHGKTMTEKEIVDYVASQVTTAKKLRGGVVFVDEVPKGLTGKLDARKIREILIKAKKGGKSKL

CO/N=C(/C(=O)N[C@@H]1C(=O)N2C(C(=O)O)=C(CSc3nnnn3C)CS[C@H]12)c1csc(N)n1
Potency [1]: inactive
Potency [2]: inactive
activity, negative = inhibition ([3]; parasite line A): 6.68%
activity, negative = inhibition ([3]; parasite line B): 0.88%
Potency (CP192): inactive
Potency (CP201): inactive
Potency (CP211): inactive
Potency (CP238): inactive
Potency (CP262): inactive
Potency (CP269): inactive
Potency (CP286): inactive
Potency (CP315): inactive
Potency (CP325): inactive
Potency (CP329): inactive
Potency (DFO2036): inactive
Potency (Dd2): inactive
Potency (FAB9): inactive
Potency (JCK): inactive
Potency (N140): inactive
Potency (PC49): inactive

CC1CN(c2c(F)c(N)c3c(=O)c(C(=O)O)cn(C4CC4)c3c2F)CC(C)N1 (configuration not stated)
Potency [1]: inactive
Potency [2]: inactive
Potency [4, 5]: inactive
activity, negative = inhibition ([3]; parasite line A): -2.02%
activity, negative = inhibition ([3]; parasite line B): 11%
Potency (CP192): inactive
Potency (CP201): inactive
Potency (CP211): inactive
Potency (CP238): inactive
Potency (CP262): inactive
Potency (CP269): inactive
Potency (CP286): inactive
Potency (CP315): inactive
Potency (CP325): inactive
Potency (CP329): inactive
Potency (DFO2036): inactive
Potency (Dd2): inactive
Potency (FAB9): inactive
Potency (JCK): inactive
Potency (N140): inactive
Potency (PC49): inactive

CCCCC(=O)OC1CCC2C3CCc4cc(O)ccc4C3CC[C@]12C (some centres not stated)
Potency [1]: inactive
Potency [2]: inactive
Potency [4, 5]: inactive
activity, negative = inhibition ([3]; parasite line A): -29.6%
Potency (CP192): inactive
Potency (CP201): inactive
Potency (CP211): inactive
Potency (CP238): inactive
Potency (CP262): inactive
Potency (CP269): inactive
Potency (CP286): inactive
Potency (CP315): inactive
Potency (CP325): inactive
Potency (CP329): inactive
Potency (DFO2036): inactive
Potency (FAB9): inactive
Potency (JCK): inactive
Potency (N140): 11.2 µM (active)
Potency (PC49): inactive

OCC(O)C(O)C(O)C(O)CO (configuration not stated)
Potency [1]: inactive
Potency [2]: inactive
ratio activity, negative = inhibition ([4]; at 38.3 µM (top of the series)): -3.36%
ratio activity, negative = inhibition [4, 5]: 1.06% (active)
activity, negative = inhibition ([3]; parasite line B): 7.82%
Potency (CP192): inactive
Potency (CP201): inactive
Potency (CP211): inactive
Potency (CP238): inactive
Potency (CP262): inactive
Potency (CP269): inactive
Potency (CP286): inactive
Potency (CP315): inactive
Potency (CP325): inactive
Potency (CP329): inactive
Potency (DFO2036): inactive
Potency (Dd2): inactive
Potency (FAB9): inactive
Potency (JCK): inactive
Potency (N140): inactive
Potency (PC49): inactive

C[C@]12CC[C@@H]3c4ccc(O)cc4CC[C@H]3[C@@H]1CCC2OC(=O)CCC1CCCC1 (some centres not stated)
Potency [1]: inactive
Potency [2]: inactive
Potency [4, 5]: inactive
activity, negative = inhibition ([3]; parasite line A): -2.55%
activity, negative = inhibition ([3]; parasite line B): -17%
Potency (CP192): inactive
Potency (CP201): inactive
Potency (CP211): inactive
Potency (CP238): inactive
Potency (CP262): inactive
Potency (CP269): inactive
Potency (CP315): inactive
Potency (CP325): inactive
Potency (CP329): inactive
Potency (DFO2036): inactive
Potency (FAB9): inactive
Potency (JCK): inactive
Potency (N140): inactive
Potency (PC49): inactive

NC(C(=O)O)C(O)c1ccc(O)c(O)c1 (configuration not stated)
Potency [1]: 4.47 µM (active)
Potency [4, 5]: inactive
Potency ([3]; parasite line A): 14.1 µM (active)
Potency (CP315): inactive
Potency (JCK): inactive
Potency (N140): 12.6 µM (active)
Potency (PC49): inactive

CCOc1ccccc1O[C@@H](c1ccccc1)[C@@H]1CNCCO1
Potency [1]: inactive
Potency [2]: inactive
Potency [4, 5]: inactive
activity, negative = inhibition ([3]; parasite line A): -12.8%
Potency (CP192): inactive
Potency (CP201): inactive
Potency (CP211): inactive
Potency (CP262): inactive
Potency (CP269): inactive
Potency (CP315): inactive
Potency (CP325): inactive
Potency (CP329): inactive
Potency (DFO2036): inactive
Potency (Dd2): 0.0794 µM (active)
Potency (FAB9): inactive
Potency (PC49): 2.24 µM (active)

C=C1CC2C3C=C(C)C4=CC(=O)CCC4(C)C3CCC2(C)[C@@]1(OC(C)=O)C(C)=O (some centres not stated)
Potency [1]: inactive
Potency [2]: inactive
Potency [4, 5]: inactive
activity, negative = inhibition ([3]; parasite line B): -26.9%
Potency (CP192): inactive
Potency (CP238): inactive
Potency (CP329): inactive
Potency (DFO2036): inactive
Potency (Dd2): inactive
Potency (FAB9): inactive
Potency (JCK): inactive
Potency (N140): inactive
Potency (PC49): inactive

CC1=C(C/C=C(\C)CCCC(C)CCCC(C)CCCC(C)C)C(=O)c2ccccc2C1=O (configuration not stated)
Potency [1]: inactive
Potency [2]: inactive
Potency [4, 5]: inactive
activity, negative = inhibition ([3]; parasite line A): -26.3%
Potency (CP192): inactive
Potency (CP201): inactive
Potency (CP211): inactive
Potency (CP238): inactive
Potency (CP262): inactive
Potency (CP269): inactive
Potency (CP315): inactive
Potency (CP325): inactive
Potency (CP329): inactive
Potency (DFO2036): inactive
Potency (Dd2): 8.91 µM (active)
Potency (FAB9): inactive
Potency (JCK): inactive
Potency (PC49): inactive

Oc1cc2cc(CCN3CCN(c4nsc5ccccc45)CC3)c(Cl)cc2[nH]1
Potency [1]: inactive
Potency [2]: inactive
Potency [4, 5]: inactive
activity, negative = inhibition ([3]; parasite line B): -29.2%
Potency (CP192): inactive
Potency (CP201): inactive
Potency (CP211): inactive
Potency (CP238): inactive
Potency (CP262): inactive
Potency (CP269): inactive
Potency (CP315): inactive
Potency (CP325): inactive
Potency (CP329): inactive
Potency (DFO2036): inactive
Potency (Dd2): inactive
Potency (FAB9): inactive
Potency (JCK): inactive
Potency (PC49): inactive

C/C=C1/NN(CCCN2CCN(c3cccc(Cl)c3)CC2)C(=O)N1CCOc1ccccc1
Potency [1]: inactive
Potency [2]: inactive
Potency [4, 5]: inactive
activity, negative = inhibition ([3]; parasite line A): -8.67%
activity, negative = inhibition ([3]; parasite line B): 7.5%
Potency (CP192): inactive
Potency (CP201): inactive
Potency (CP211): inactive
Potency (CP238): inactive
Potency (CP262): inactive
Potency (CP269): inactive
Potency (CP286): inactive
Potency (CP315): inactive
Potency (CP325): inactive
Potency (CP329): inactive
Potency (DFO2036): inactive
Potency (FAB9): inactive
Potency (JCK): inactive
Potency (N140): inactive
Potency (PC49): inactive

C#C[C@@]1(O)CC[C@@H]2[C@H]3CCC4=C/C(=N\O)CC[C@H]4[C@@H]3CC[C@]21CC
Potency [1]: inactive
Potency [2]: inactive
Potency [4, 5]: inactive
activity, negative = inhibition ([3]; parasite line A): -13.3%
activity, negative = inhibition ([3]; parasite line B): -2.2%
Potency (CP192): inactive
Potency (CP201): inactive
Potency (CP211): inactive
Potency (CP238): inactive
Potency (CP262): inactive
Potency (CP269): inactive
Potency (CP286): inactive
Potency (CP315): inactive
Potency (CP325): inactive
Potency (CP329): inactive
Potency (DFO2036): inactive
Potency (Dd2): inactive
Potency (FAB9): inactive
Potency (JCK): inactive
Potency (N140): inactive
Potency (PC49): inactive

Cc1cnc(NC(=O)C2C(=O)c3ccccc3S(=O)(=O)N2C)s1 (configuration not stated)
Potency [1]: inactive
Potency [4, 5]: inactive
activity, negative = inhibition ([3]; parasite line A): -14.2%
Potency (CP192): inactive
Potency (CP201): inactive
Potency (CP211): inactive
Potency (CP238): inactive
Potency (CP262): inactive
Potency (CP269): inactive
Potency (CP286): inactive
Potency (CP315): inactive
Potency (CP325): inactive
Potency (CP329): inactive
Potency (DFO2036): inactive
Potency (Dd2): inactive
Potency (FAB9): inactive
Potency (JCK): inactive
Potency (N140): inactive
Potency (PC49): inactive

From PubChem BioAssay (NCATS)
